Source: PubChem BioAssay AID652053 (Broad Institute, 2013)
Hit rate of the full screen: of about 1,300 compounds, about 930 (72%) were called active.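 The calls were made as follows: active = fitted curve reaches 40% activation signal increase at or below the top valid tested concentration in every replicate test; inconclusive = replicate tests disagree in their calls; inactive = all replicate tests inactive, including effects opposite the expected signal rise.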 So high a share suggests a set chosen from earlier hits. These entries were drawn from the full list. Results with a measured potency or affinity are listed apart.

assay: miR-122 inhibitors in Huh7 reporter cells, dose response, cell-based, Huh7 psiCHECK-miR122, Renilla luciferase, cherry-pick (AID 652053); details: 48 h; series mostly up to 35 µM; activation (miR-122 inhibition): at the top concentration

Activation (miR-122 inhibition), inactive:
Cc1ccc(S(=O)(=O)N(C)C[C@@H]2Oc3ccc(NC(=O)Nc4ccc(C(F)(F)F)cc4)cc3CC(=O)N([C@H](C)CO)C[C@@H]2C)cc1 12.7%, COc1ccc(NC(=O)N(C)C[C@H]2Oc3ccc(NC(=O)Nc4ccc(C(F)(F)F)cc4)cc3CC(=O)N([C@@H](C)CO)C[C@@H]2C)cc1 2.76% [at 30 µM], COc1ccc(NC(=O)N(C)C[C@@H]2Oc3ccc(NC(=O)Nc4ccc(C(F)(F)F)cc4)cc3CC(=O)N([C@H](C)CO)C[C@H]2C)cc1 4.93%, Cc1ccc(S(=O)(=O)N(C)C[C@@H]2Oc3ccc(NC(=O)Nc4ccc(C(F)(F)F)cc4)cc3CC(=O)N([C@@H](C)CO)C[C@@H]2C)cc1 -7.06%, CSC(=S)NCc1cccnc1 33.8%, Cc1ccc(NC(=O)N(C2=NCC(C)S2)c2ccccc2)cc1 (stereo not drawn) 7.27%, Cn1c(=O)c2cc(S(=O)(=O)NCCC(=O)NCCC3=CCCCC3)ccc2n(C)c1=O -7.18%, Cc1ccc(SC(C)C(=O)NCCC2=CCCCC2)cc1 (stereo not drawn) 0.132%, Cc1ccc(-c2nnc(SCc3ccc(C#N)cc3)n2Cc2ccco2)cc1 25.7%, COc1ccc(OC)c(-n2cc3c(=O)n(C)c(=O)n(C)c3c2)c1 22.8%, CC(C)c1cc(C(=O)N/N=C/C(Br)=C/c2ccccc2)n[nH]1 38%, O=C(Nc1nc2c(s1)CCc1ccccc1-2)c1ccco1 33%, CCc1nc2ccc(C(=O)N3CCN(C(=O)c4ccco4)CC3)cn2c1N(C)C(=O)COc1ccccc1 -12.7%, Cc1ccc(NC(=O)COc2ccc(Br)cc2CO)cc1 -3.88%, CC(=O)N1[C@H](CNC(=O)CN(C)C)[C@H](c2ccc(C3=CCCCC3)cc2)[C@@H]1CO 0%, CC(=O)N(C)C[C@@H]1[C@@H](c2ccc(-c3cccnc3)cc2)[C@H](CO)N1C(=O)C1CC1 -1.89%, CC(=O)N(C)C[C@H]1[C@H](c2ccc(-c3cccnc3)cc2)[C@@H](CO)N1C(=O)C1CC1 4.37%, CN1[C@H](CO)[C@@H]2c3ccccc3N(C(=O)c3ccc(F)cc3)C[C@@H]21 15.8% [at 30 µM], CC(=O)N1[C@H](CO)[C@@H]2c3ccccc3N(C(=O)c3ccc(F)cc3)C[C@@H]21 16.7%, O=C(Nc1ccccc1F)N1C[C@@H]2[C@H](c3ccccc31)[C@H](CO)N2C(=O)c1ccc(F)cc1 24.2% [at 30 µM], O=C(c1ccc(F)cc1)N1C[C@H]2[C@@H](c3ccccc31)[C@H](CO)N2C(=O)c1ccc(F)cc1 12.4%, CC(=O)N1C[C@H]2[C@@H](c3ccccc31)[C@@H](CO)N2C(=O)c1ccc(F)cc1 -1.27%, O=C(Nc1ccccc1F)N1C[C@H]2[C@@H](c3ccccc31)[C@H](CO)N2C(=O)c1ccc(F)cc1 15.8%, O=C(Nc1ccccc1F)N1C[C@@H]2[C@H](c3ccccc31)[C@@H](CO)N2C(=O)c1ccc(F)cc1 17%, CC(C)C(=O)Nc1ccc2c(c1)C(=O)N(C)[C@@H]1CC[C@@H](CC(=O)NCc3cccc(F)c3)O[C@H]1CO2 -10.4%, CC(C)C(=O)Nc1ccc2c(c1)C(=O)N(C)[C@@H]1CC[C@H](CC(=O)NCc3cccc(F)c3)O[C@@H]1CO2 8.41%, CN1C(=O)c2cc(NC(=O)C3CC3)ccc2OC[C@H]2O[C@H](CC(=O)NCc3cccc(F)c3)CC[C@H]21 -7.82%, Cc1ccc2c(CN3CCCc4ccccc43)cc(=O)oc2c1C -5.95%, C[C@H](CO)N1C[C@H](C)[C@@H](CN(C)Cc2ccncc2)Oc2c(NC(=O)C3CCOCC3)cccc2C1=O 9.97%, CNC[C@H]1Oc2c(NC(=O)C3CCOCC3)cccc2C(=O)N([C@H](C)CO)C[C@@H]1C -3.4%, CCOC(=O)N1CCN(c2ncnc3c2oc2nc(C(C)C)c4c(c23)CCC4)CC1 -9.07%, CC(=O)Nc1ccc2nc(CN3CCC(CO)(CCc4ccccc4)CC3)ccc2c1 -3.36%, COc1ccc(N(Cc2ccccc2)S(=O)(=O)c2cccc(C(=O)NC3=NCCS3)c2)cc1 29.8%, CCOC(=O)c1[nH]c(C)c(C(=O)Nc2ccccc2C)c1C 1.56%, Cc1ccc(N2CC(C(=O)Nc3nccs3)CC2=O)cc1Cl (stereo not drawn) 14.3%, c1csc(CNc2ncnc3ccc(-c4ccc5c(c4)OCO5)cc23)c1 -12.4%, CCC(=O)N(C)C[C@@H]1[C@@H](c2ccc(C3=CCCC3)cc2)[C@H](CO)N1C(=O)CC 6.67%, N#Cc1ccc(CSc2nnc(-c3cccnc3)o2)cc1 6.98%, Cc1ccc(S(=O)(=O)NC(C)(C)CSc2nnc(Nc3ccccc3)s2)cc1 10.9%, COCCOC(=O)c1c(C)oc2ccc(NS(=O)(=O)c3ccc(C)cc3)cc12 37.7%, CCc1noc(C)c1C(=O)OCC(=O)c1ccc(NC(C)=O)cc1F 8.21%, COc1ccccc1N1CCN(C(=O)CSc2nnc(NC(=O)C3CCC3)s2)CC1 -5.81%, CCCNC(=O)N1C[C@H]2[C@@H](c3ccccc31)[C@@H](CO)N2Cc1ccc(F)cc1 16.7%, O=C(c1ccccc1F)N1C[C@H]2[C@@H](c3ccccc31)[C@@H](CO)N2CC1CCCCC1 -11%, COc1cc(OC)cc(C(=O)N[C@H](C(=O)Nc2nc3ccccc3[nH]2)C(C)C)c1 -7.67%, O=C1N=C(N2CCc3ccccc3C2)S/C1=C\c1cccc(O)c1 -8.87%, COc1ccc(C(=O)Nc2ccccc2C(=O)N/N=C/c2ccccc2OC)cc1 13.4%, Cc1ncc([N+](=O)[O-])n1CC(=O)Nc1ccc2c(c1)OCO2 -4.33%, N/C(Cc1cccc2ccccc12)=N\OC(=O)c1ccc2c(c1)OCO2 -1.01%, CCc1ccc(-c2cc(C(=O)NCc3ccccn3)c3ccccc3n2)cc1 7.44%, CCOc1ccc(N2C(=O)c3cccnc3C2Nc2ccc(F)cc2)cc1 (stereo not drawn) -5.12%, CCCC(=O)Nc1nc2ccc(NC(=O)c3c(F)c(F)c(OC)c(F)c3F)cc2s1 -14%, O=C(Nc1ccc2c(c1)OCCO2)C1CCN(S(=O)(=O)c2ccccc2)CC1 -3.73%, O=C(NC(=S)NCc1ccc2c(c1)OCO2)c1ccccc1 -7.87%, Cc1ccc(S(=O)(=O)N(C)C[C@@H]2Oc3ccc(NC(=O)Nc4ccc5c(c4)OCO5)cc3CC(=O)N([C@@H](C)CO)C[C@@H]2C)cc1 15.3%, CC1CCN(S(=O)(=O)N2CCC(C(=O)NCCc3ccccc3)CC2)CC1 3.92%, Cc1cc(C)cc(N(CC(=O)N2CCC(C)CC2)S(=O)(=O)c2ccccc2)c1 29.8%, Fc1ccc(CSc2nnc(-c3cccnc3)o2)cc1 7.27%, C[C@H](CO)N1C[C@H](C)[C@@H](CN(C)S(C)(=O)=O)Oc2cc(C#Cc3ccccc3)ccc2S1(=O)=O 40.6%, C[C@H](CO)N1C[C@H](C)[C@H](CN(C)C(=O)Nc2cccc3ccccc23)Oc2ccc(N(C)C)cc2CC1=O -14.8%, CC(C)CC#Cc1ccc2c(c1)O[C@@H](CN(C)C(=O)C1CCC1)[C@@H](C)CN([C@H](C)CO)S2(=O)=O 13.7%, COC(=O)CCCCCC(CCC(=O)OC)NC(C)=O (stereo not drawn) -13.1%, CC(C)NC(=O)COC(=O)c1ccc(NS(=O)(=O)c2ccc3c(c2)OCCO3)cc1 1.64%, COC(=O)C[C@H]1CC[C@@H]2[C@@H](COc3ccc(NS(=O)(=O)c4ccc(C)cc4)cc3C(=O)N2C)O1 4.83%, COC(=O)C[C@H]1CC[C@H]2[C@H](COc3ccc(NS(=O)(=O)c4ccc(C)cc4)cc3C(=O)N2C)O1 13.6%, COC(=O)C[C@@H]1CC[C@H]2[C@H](COc3ccc(NS(=O)(=O)c4ccc(C)cc4)cc3C(=O)N2C)O1 -5.27%, COC(=O)C[C@@H]1CC[C@@H]2[C@@H](COc3ccc(NS(=O)(=O)c4ccc(C)cc4)cc3C(=O)N2C)O1 -5.56%, CN(C)S(=O)(=O)NC(c1ccccc1)c1ccccc1 -5.77%, O=C(COC(=O)c1cccc(NS(=O)(=O)/C=C/c2ccccc2)c1)Nc1ccccc1OC(F)F 36.2%, C[C@H](CO)N1C[C@H](C)[C@@H](CN(C)S(=O)(=O)c2cccs2)Oc2c(NC(=O)C3CCOCC3)cccc2C1=O 0.798%, Cc1noc(C)c1S(=O)(=O)N(C)C[C@@H]1Oc2c(NC(=O)C3CCCCC3)cccc2C(=O)N([C@H](C)CO)C[C@@H]1C 25.2%, COCC(=O)N1[C@H](CO)[C@H](c2ccccc2)[C@@H]1CNC(=O)c1ccccn1 -10.8%, COCC(=O)NC[C@H]1N[C@H](CO)[C@@H]1c1ccc(C2=CCCCC2)cc1 10.5%, O=C(COC(=O)c1c2c(nc3ccccc13)CCN(Cc1ccccc1)C2)Nc1c(F)cccc1F -4.25%, O=C(O/N=C1\CCS(=O)(=O)c2sccc21)c1ccccc1 -8.12%, CCCCNC(=O)CN1C(=O)NC2(CCOc3ccccc32)C1=O (stereo not drawn) -11.2%, O=C(NC[C@@H]1[C@H](c2ccccc2)[C@@H](CO)N1C(=O)C1CC1)NC1CCCC1 -5.22%, O=C(c1ccccc1F)N1C[C@H]2[C@@H](c3ccccc31)[C@@H](CO)N2C(=O)C1CCCC1 9.89%, O=C(Nc1ccccc1F)N1C[C@@H]2[C@H](c3ccccc31)[C@@H](CO)N2C(=O)C1CCCC1 0.798%, CCC(=O)N1[C@H](CO)[C@@H]2c3ccccc3N(C(=O)c3ccccc3F)C[C@@H]21 19.3%, O=C1CCCS(=O)(=O)c2ccccc21 -3.21%, Cc1ccc2nc(C)c(C)nc2c1N -8.43%, CNC(=O)[C@@]1(C)C=C[C@@H](Cc2ccccc2)N1C(=O)OC -0.509%, O=C(Cc1cccs1)Nc1ccc(S(=O)(=O)N2CCCCC2)cc1 24.5%, Cc1ccc(S(=O)(=O)Nc2ccc3c(c2)CC(=O)N([C@H](C)CO)C[C@H](C)[C@@H](CN(C)Cc2ccc(C(=O)Nc4ccccc4N)cc2)O3)cc1 19.4%, Cc1ccc(S(=O)(=O)Nc2ccc3c(c2)CC(=O)N([C@@H](C)CO)C[C@H](C)[C@@H](CN(C)Cc2ccc(C(=O)Nc4ccccc4N)cc2)O3)cc1 -2.8% [at 28.5 µM], Cc1ccc(S(=O)(=O)Nc2ccc3c(c2)CC(=O)N([C@@H](C)CO)C[C@@H](C)[C@@H](CN(C)Cc2ccc(C(=O)Nc4ccccc4N)cc2)O3)cc1 -11% [at 26 µM], Cc1ccc(S(=O)(=O)Nc2ccc3c(c2)CC(=O)N([C@H](C)CO)C[C@@H](C)[C@@H](CN(C)Cc2ccc(C(=O)Nc4ccccc4N)cc2)O3)cc1 0.058%
